Results reported in PubChem BioAssay.
Potency and affinity values are given separately. Inconclusive results are not listed. Activity calls are given as the source filed them. Unless noted, how the calls were made is not given here.

Tests used:
[1] = cytotoxicity in PAX8-dependent RMG-1 cells, dose response, cell-based, cherry-pick (AID 687029;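 active means signal drop whose fitted half-maximal concentration is at most twice the top valid dose, in every test run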;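 further: cells exposed to compound for 96 hours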)
[2] = cytotoxicity in IOSE-T80 ovarian epithelial cells, dose response, selectivity assay for PAX8 inhibitor project, cell-based, cherry-pick (AID 687032;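 active means fitted half-maximal concentration for viability loss no higher than twice the top valid dose, in every repeat run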;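 further: cells exposed to compound for 96 h before reading; 0% = neutral control wells and -100% = 2 µM mitoxantrone kill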)
[3] = inhibitors of CMV-promoter luciferase reporter, dose response, counter-screen for Pax8 inhibitor project, cell-based, HEK293, luminescence, dry powder (AID 743020;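 active means signal-lowering compounds whose fitted half-maximal concentration is at or below twice the top tested dose in every run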;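 further: HEK293 cells stably expressing the CMV luciferase reporter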)
[4] = non-specific cell cytotoxicity, dose response, cytotoxicity control for PAX8 inhibitor project, plate reader, dry powder samples (AID 743021)
[5] = IGROV1 ovarian cancer cell cytotoxicity, dose response, PAX8 inhibitor project, plate reader, dry powder samples (AID 743043);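 further: more negative means fewer viable cells or more cytotoxicity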
[6] = NIH:OVCAR-3 ovarian cancer cell cytotoxicity, dose response, PAX8 inhibitor project, plate reader, dry powder samples (AID 743044); details: max activity: at 35 µM, hits give low values unless noted
[7] = IOSE-T80 ovarian epithelial cell cytotoxicity, dose response, cytotoxicity control for PAX8 inhibitor project, plate reader, dry powder samples (AID 743045);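 further: 0% = neutral control median and -100% = positive control median; more negative values mean more cell killing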
[8] = A2780 ovarian cancer cell cytotoxicity, dose response, cytotoxicity control, plate reader, dry powder samples (AID 743046);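 further: 0% = neutral control wells and -100% = cytotoxic reference compound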
[9] = cytotoxicity in OVCAR8 ovarian cancer cells, dose response, PAX8 project, cell-based, plate reader, dry powder samples (AID 743197)

Measured: max activity

CCCN(C)C[C@H]1OCCCC[C@@H](C)Oc2ccc(NC(=O)c3ccccc3)cc2C(=O)N([C@H](C)CO)C[C@H]1C
inactive: [1] | [2] | [3] | [4] | [5] | [6] 25.8% [at 0.5 µM, hits give low values] | [7] | [8] | [9]

C[C@@H]1CN([C@H](C)CO)C(=O)Cc2cc(NC(=O)Cc3ccccc3)ccc2O[C@@H]1CN(C)Cc1ccc(C(F)(F)F)cc1
inactive: [1] | [2] | [3] | [4] | [5] | [6] -9.67% [at 0.26 µM, hits give low values] | [7] | [8] | [9]

C[C@H]1CCCCO[C@@H](CN(C)C(=O)NC2CCCCC2)[C@@H](C)CN([C@@H](C)CO)C(=O)c2cc(NC(=O)Nc3ccc(C(F)(F)F)cc3)ccc2O1
inactive: [1] | [2] | [3] | [4] | [5] | [6] 10.8% [at 2.1 µM, hits give low values] | [7] | [8] | [9]

C[C@H]1CCCCO[C@H](CN(C)C(=O)Nc2ccc(C(F)(F)F)cc2)[C@@H](C)CN([C@@H](C)CO)C(=O)c2cc(NC(=O)c3ccncc3)ccc2O1
inactive: [1] | [2] | [3] | [4] | [5] | [6] -23.2% [at 0.26 µM, hits give low values] | [7] | [8] | [9]

C[C@@H]1CN([C@H](C)CO)C(=O)c2cc(NC(=O)c3ccccc3)ccc2O[C@@H](C)CCCCO[C@H]1CN(C)Cc1ccc(C(F)(F)F)cc1
inactive: [1] | [2] | [3] | [4] | [5] | [6] -5.41% [at 0.5 µM, hits give low values] | [7] | [8] | [9]

C[C@@H]1CCCCO[C@H](CN(C)C(=O)c2ccccc2)[C@@H](C)CN([C@@H](C)CO)C(=O)c2cc(NC(=O)Nc3ccc(C(F)(F)F)cc3)ccc2O1
inactive: [1] | [2] | [3] | [4] | [5] | [6] 20.2% [at 2.1 µM, hits give low values] | [7] | [8] | [9]

C[C@H](CO)N1C[C@H](C)[C@@H](CN(C)Cc2ccc(C(F)(F)F)cc2)Oc2ccc(NS(=O)(=O)c3ccc(F)cc3)cc2CC1=O
inactive: [1] | [2] | [3] | [4] | [5] | [6] 24.7% [at 16 µM, hits give low values] | [7] | [8] | [9]

C[C@@H]1CCCCO[C@H](CN(C)S(=O)(=O)c2cccs2)[C@H](C)CN([C@@H](C)CO)C(=O)c2cc(NC(=O)CCC(F)(F)F)ccc2O1
inactive: [1] | [2] | [3] | [4] | [5] | [6] -17.7% | [7] | [8] | [9]

Cc1ccc(S(=O)(=O)N(C)C[C@H]2Oc3ccc(NC(=O)Cc4ccccc4)cc3C(=O)N([C@H](C)CO)C[C@@H]2C)cc1
inactive: [1] | [2] | [3] | [4] | [5] | [6] 7.17% [at 8 µM, hits give low values] | [7] | [8] | [9]

C[C@H](CO)N1C[C@H](C)[C@@H](CN(C)CC2CCCCC2)Oc2ccc(NC(=O)Nc3ccc4c(c3)OCO4)cc2CC1=O
inactive: [1] | [2] | [3] | [4] | [5] | [6] 15.5% [at 1 µM, hits give low values] | [7] | [8] | [9]

COc1ccc(S(=O)(=O)Nc2ccc3c(c2)CC(=O)N([C@H](C)CO)C[C@H](C)[C@@H](CN(C)Cc2ccc(-c4ccccc4)cc2)O3)cc1
inactive: [1] | [2] | [3] | [4] | [5] | [6] 36.7% [at 2.1 µM, hits give low values] | [7] | [8] | [9]

C[C@@H]1CCCCO[C@@H](CN(C)Cc2ccccc2)[C@@H](C)CN([C@H](C)CO)C(=O)c2cc(NC(=O)Nc3ccc(C(F)(F)F)cc3)ccc2O1
inactive: [1] | [2] | [3] | [4] | [5] | [6] -13.2% | [7] | [8] | [9]

Cc1ccc(S(=O)(=O)N(C)C[C@H]2Oc3ccc(NC(=O)Nc4ccc(C(F)(F)F)cc4)cc3CC(=O)N([C@@H](C)CO)C[C@H]2C)cc1
inactive: [1] | [2] | [3] | [4] | [5] | [6] 15.5% [at 0.26 µM, hits give low values] | [7] | [8] | [9]

COc1ccccc1S(=O)(=O)N(C)C[C@@H]1Oc2cc(C#CCC3CCCC3)ccc2S(=O)(=O)N([C@@H](C)CO)C[C@@H]1C
inactive: [1] | [2] | [3] | [4] | [5] | [6] -15.5% | [7] | [8] | [9]

Cc1ccc(S(=O)(=O)Nc2ccc3c(c2)C(=O)N([C@@H](C)CO)C[C@@H](C)[C@H](CN(C)Cc2ccc(Cl)c(Cl)c2)OCCCC[C@@H](C)O3)cc1
inactive: [1] | [2] | [3] | [4] | [5] | [6] -18.1% [at 4.2 µM, hits give low values] | [7] | [8] | [9]

C[C@@H]1CCCCO[C@@H](CN(C)C(=O)C2CCCCC2)[C@H](C)CN([C@@H](C)CO)C(=O)c2cc(NS(=O)(=O)c3ccc(Cl)cc3)ccc2O1
inactive: [1] | [2] | [3] | [4] | [5] | [6] -23.1% | [7] | [8] | [9]

C[C@@H]1CCCCO[C@@H](CN(C)Cc2ccc(Cl)c(Cl)c2)[C@H](C)CN([C@H](C)CO)C(=O)c2cc(NS(=O)(=O)c3ccccc3)ccc2O1
inactive: [1] | [2] | [3] | [4] | [5] | [6] 8.76% [at 1.95 µM, hits give low values] | [7] | [8] | [9]

C[C@H](CO)N1C[C@H](C)[C@H](CN(C)C(=O)NC2CCCCC2)Oc2cc(C#Cc3cccc(F)c3)ccc2S1(=O)=O
inactive: [1] | [2] | [3] | [4] | [5] | [6] 16.5% [at 0.5 µM, hits give low values] | [7] | [8] | [9]

C[C@H]1CN([C@@H](C)CO)C(=O)c2ccccc2-c2ccccc2CO[C@H]1CN(C)S(=O)(=O)c1ccc(C(F)(F)F)cc1
inactive: [1] | [2] | [3] | [4] | [5] | [6] 11.8% [at 4.2 µM, hits give low values] | [7] | [8] | [9]

C[C@@H]1CCCCO[C@@H](CN(C)Cc2ccc(C(F)(F)F)cc2)[C@H](C)CN([C@H](C)CO)C(=O)c2cc(NS(=O)(=O)c3ccc(Cl)cc3)ccc2O1
inactive: [1] | [2] | [3] | [4] | [5] | [6] -15.2% [at 1.1 µM, hits give low values] | [7] | [8] | [9]

COc1ccc(S(=O)(=O)N2CCCCN3[C@H](C2)[C@@H](c2ccc(C#CC(C)C)cc2)[C@@H]3CO)cc1
inactive: [1] | [2] | [3] | [4] | [5] | [6] 10.6% [at 8 µM, hits give low values] | [7] | [8] | [9]

C[C@H]1CN([C@@H](C)CO)C(=O)c2c(c3ccccc3n2C)-c2ccccc2CO[C@@H]1CN(C)Cc1ccc(-c2ccccc2)cc1
inactive: [1] | [2] | [3] | [4] | [5] | [6] 59% [at 30 µM, hits give low values] | [7] | [8] | [9]

C[C@@H]1CCCCO[C@H](CN(C)Cc2ccc(Cl)c(Cl)c2)[C@@H](C)CN([C@@H](C)CO)C(=O)c2cc(NS(=O)(=O)c3ccc(Cl)cc3)ccc2O1
inactive: [1] | [2] | [3] | [4] | [5] | [6] -6.91% [at 4.2 µM, hits give low values] | [7] | [8] | [9]

C[C@H]1CCCCO[C@@H](CN(C)Cc2ccc(C(F)(F)F)cc2)[C@@H](C)CN([C@@H](C)CO)C(=O)c2cc(NS(=O)(=O)c3cccs3)ccc2O1
inactive: [1] | [2] | [3] | [4] | [5] | [6] -8.06% [at 4.2 µM, hits give low values] | [7] | [8] | [9]

C[C@@H]1CN([C@H](C)CO)S(=O)(=O)c2ccc(C#Cc3ccncc3)cc2O[C@H]1CN(C)C(=O)Nc1ccc2c(c1)OCO2
inactive: [1] | [2] | [3] | [4] | [5] | [6] -26.8% [at 16 µM, hits give low values] | [7] | [8] | [9]

C[C@@H]1CN([C@@H](C)CO)C(=O)c2cc(NC(=O)c3ccccc3)ccc2O[C@@H](C)CCCCO[C@H]1CN(C)Cc1ccc(C(F)(F)F)cc1
inactive: [1] | [2] | [3] | [4] | [5] | [6] -28.2% [at 0.26 µM, hits give low values] | [7] | [8] | [9]

C[C@H](CO)N1C[C@H](C)[C@H](CN(C)S(=O)(=O)c2cccs2)OCCCC[C@H](C)Oc2ccc(NC(=O)NC3CCCCC3)cc2C1=O
inactive: [1] | [2] | [3] | [4] | [5] | [6] 9.21% [at 0.26 µM, hits give low values] | [7] | [8] | [9]

C[C@H]1CCCCO[C@H](CN(C)S(=O)(=O)c2ccc(Cl)cc2)[C@@H](C)CN([C@@H](C)CO)C(=O)c2cc(NS(=O)(=O)c3ccc(Cl)cc3)ccc2O1
inactive: [1] | [2] | [3] | [4] | [5] | [6] -21.5% | [7] | [8] | [9]
